Inconclusive results are not listed. A call without a number means that no potency is given here. Calls of active or inactive are those of the source. Calls follow the shape of the dose curve; as a rule, active = well fitted inhibition curve with a large enough effect; inconclusive = small, poorly fitted or top-dose-only effect; inactive = no such curve, though single readings can be large or run the other way.
Potency is read from the fitted curve at half-maximal effect.

The experiment can be described thus: qHTS to identify inhibitors of the type 1 interferon - major histocompatibility complex class I in skeletal muscle: Secondary screen by immunofluorescence. Also: nearly all actives have a fitted effect of over 70% in size. The note with it: C25cl48 myoblasts, IFN-b induced HLA-ABC immunofluorescence, 24 h, Viability; series mostly up to 49.8 µM. An outline of the steps:
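HLA-ABC immunofluorescence, with nuclear and cell-body stains, was quantified by laser scanning cytometry. Read-out followed 24 h of IFN-beta (4.0 ng/ml) stimulation of C25cl48 human myoblasts with compounds titrated 1:3 over 11 points from 50 uM, with ruxolitinib as inhibitor control.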
In general terms: qHTS replaces the single test concentration by a dilution series.
As to `COC1CC(C(=O)c2ccc3c(N)ncc(-c4ccc(-c5cnn(C)c5)cc4)c3n2)C1` (configuration not stated), the Potency entry was “inactive”.

Turning to `CCc1cc(C(N)=O)ccc1-n1nc(C(C)C)c2c(-n3cnc(-c4cnn(C)c4)c3)ccnc21`, the Potency result was “inactive”.

Take `Cc1ncc(-c2ccnc(Nc3ccc(S(C)(=O)=O)cc3)n2)n1C(C)C`: the Potency entry was “inactive”.

In the case of `Nc1ccccc1NC(=O)c1ccc(CNc2nccc(-c3cccnc3)n2)cc1`, the Potency result was “inactive”.

Turning to `Cc1cc(Nc2cc(CN3CCOCC3)c3nc(C)c(Cc4ccc(Cl)cc4F)n3n2)n[nH]1`, the Potency was 20.5 µM (active).

With `COCCN1CCN(Cc2ccc(-c3n[nH]c4c3C(=O)c3c(NC(=O)NN5CCOCC5)cccc3-4)cc2)CC1`, the Potency is 20.5 µM (active).

Consider `O=C1Nc2ccccc2C1(c1ccc(O)cc1)c1ccc(O)cc1`, for which the Potency result is “inactive”.

`COc1cccc2c1C(=O)c1c(O)c3c(c(O)c1C2=O)C[C@@](O)(/C(CO)=N/NC(=O)CCCCCN1C(=O)C=CC1=O)C[C@@H]3O[C@H]1C[C@H](N)[C@H](O)[C@H](C)O1`: the Potency entry was “inactive”.

Take `O=C(/C=C\n1cnc(-c2cc(C(F)(F)F)cc(C(F)(F)F)c2)n1)NNc1cnccn1`: the Potency result is “inactive”.

Consider `C=CC(=O)N1CCc2ccc(-n3c(=O)ccc4cnc5ccc(-c6cnn(C)c6)cc5c43)cc21`, for which the Potency is 16.2 µM (active).

Turning to `CCc1c(O)cc(O)c(C(=O)c2ccc(OCCN3CCOCC3)c(OC)c2)c1CC(=O)N(CCOC)CCOC`, the Potency entry was “inactive”.

Take `Cc1c(C(=O)Nc2ccc(Oc3ccnc4[nH]cc(-c5ccccc5)c34)c(F)c2)c(=O)n(-c2ccc(F)cc2)n1C`: the Potency entry was “inactive”.

In the case of `C/C=C1\NC(=O)[C@H]2CSSCCC=C[C@H](CC(=O)N[C@H](C(C)C)C(=O)N2)OC(=O)[C@H](C(C)C)NC1=O`, the Potency was 8.14 µM (active).

As to `COc1cccc(-c2cc(F)ccc2[C@H]2Cc3nc(N)nc(C)c3C(=O)N2)n1`, the Potency result was “inactive”.

For `Fc1cccc(-n2cnc3c(NCc4nc5c(F)c(F)ccc5[nH]4)nc(N4CCOCC4)nc32)c1`, the Potency entry is “inactive”.

`CCOC(=O)C1=C(C)NC2=C(C(=O)CC(C)(C)C2)C1c1ccc(-c2ccccc2)cc1` (configuration not stated): the Potency result was “inactive”.

As to `CN(C)Cc1c(C(=O)NCCOc2ccc(C(=O)NO)cc2)oc2ccccc12`, the Potency result was “inactive”.

Consider `CCCCc1nc2cc(/C=C/C(=O)NO)ccc2n1CCN(CC)CC`, for which the Potency entry is “inactive”.

On to `CC(C)C[C@H](NC(=O)CNC(=O)c1cc(Cl)ccc1Cl)B1OC(=O)CC(CC(=O)O)(C(=O)O)O1` (some centres not stated), for which the Potency result was “inactive”.

With `C[C@H](NC(=O)/C(C#N)=C/c1cccc(Br)n1)c1ccccc1`, the Potency was 12.9 µM (active).

Take `O=C(/C=C/c1ccc(CN(CCO)CCc2c[nH]c3ccccc23)cc1)NO`: the Potency result was “inactive”.

In the case of `CCc1c(-c2ccccc2C)nc2c(C#N)c[nH]n2c1=O`, the Potency entry is “inactive”.

As to `CCOC(=O)N1CCN(/[N+]([O-])=N/Oc2ccc([N+](=O)[O-])cc2[N+](=O)[O-])CC1`, the Potency is 14.5 µM (active).

Take `CCS(=O)(=O)N1CC(CC#N)(n2cc(-c3ncnc4[nH]ccc34)cn2)C1`: the Potency result was “inactive”.

As for `CCC(=C/[C@H](C)C/C=C/C(C)=C/[C@@H](C)C(=O)[C@@H](C)[C@H](O)[C@@H](C)C/C(C)=C/C(=O)O)/C=C/[C@@H]1OC(=O)C=C[C@@H]1C`, the Potency entry is “inactive”.

Turning to `CC[C@]1(O)C[C@H]2CN(CCc3c([nH]c4ccccc34)[C@@](C(=O)OC)(c3cc4c(cc3OC)N(C=O)[C@H]3[C@@](O)(C(=O)OC)[C@H](OC(C)=O)[C@]5(CC)C=CCN6CC[C@]43[C@@H]65)C2)C1`, the Potency entry was “inactive”.

As for `CNC(=O)c1ccc(Nc2ncc(C(F)(F)F)c(NCc3nccnc3N(C)S(C)(=O)=O)n2)cc1`, the Potency result was “inactive”.

On to `NC(=O)Nc1sc(-c2ccc(F)cc2)cc1C(N)=O`, for which the Potency entry was “inactive”.

For `CC(C)(C)c1nc2c3cc[nH]c(=O)c3c3cc(F)ccc3c2[nH]1`, the Potency result is “inactive”.

As to `O=C(Nc1nc2cccc(-c3ccc(CN4CCS(=O)(=O)CC4)cc3)n2n1)C1CC1`, the Potency entry is “inactive”.

As to `C=CC(=O)N1CC/C(=C\c2ccc(F)c([N+](=O)[O-])c2)C(=O)/C(=C/c2ccc(F)c([N+](=O)[O-])c2)C1`, the Potency is 0.408 µM (active).

Consider `CC[C@@]1(O)C(=O)OCc2c1cc1n(c2=O)Cc2c-1nc1cc(F)c(C)c3c1c2[C@@H](N)CC3`, for which the Potency entry was “inactive”.

On to `COC(=O)Nc1nc2ccc(C(=O)c3ccc(F)cc3)cc2[nH]1`, for which the Potency result was “inactive”.

On to `CC(C)(C)CC(=O)OCC(=O)[C@@]1(O)CC[C@H]2[C@@H]3CCC4=CC(=O)C=C[C@]4(C)[C@H]3[C@@H](O)C[C@@]21C`, for which the Potency result was “inactive”.

Consider `O=C(NC1CCNCC1)c1[nH]ncc1NC(=O)c1c(Cl)cccc1Cl`, for which the Potency result was “inactive”.

Turning to `O=C1NCCc2[nH]c(-c3ccncc3)cc21`, the Potency entry was “inactive”.

Turning to `CN(Cc1ccc(/C=C/C(=O)NO)cc1)CC12CC3CC(CC(C3)C1)C2`, the Potency entry is “inactive”.

For the origin of these results see PubChem BioAssay AID1347414 (National Center for Advancing Translational Sciences (NCATS), 2020).
